This passage reports sensor-assay potency score (higher = more potent) results from the OligoGym collection.

Among the targets are FGFR1; FGF2; FIZ1.
Assay in all cases: pooled miR-30 sensor sort-seq; sequence = guide strand
Conditions in all cases: shRNA
Further: reference of the scale not given here.

For the sequence TCATTCTCCACAATGCAGGTGT, in the experiment with FGFR1, the sensor-assay potency score (higher = more potent) is 0.557. Take TTGGAAGAAAAAGTATAGCTTT: the sensor-assay potency score (higher = more potent) with FGF2 worked out at 0.162.

For TAGCGGTGCAGAGTGTGGCTGT, the sensor-assay potency score (higher = more potent) with FGFR1 was -0.244. Still for that read-out and setting: for TTGTCGGTGGTATTAACTCCAG the value was -1.38. In the experiment with FGF2, TTTGCAGTACAGCCGCTTGGGG showed a sensor-assay potency score (higher = more potent) of -0.977.

In turn, ATAGACACAACTCCTCTCTCTT gave a sensor-assay potency score (higher = more potent) with FGF2 of -0.298.

In turn, TTTGTGTTTTCTTCATAGCTAT registered a sensor-assay potency score (higher = more potent) with FGFR1 of -0.428. Still for that read-out and setting: for TTACTGGGCTTGTCCATGCGGT the value was -0.849. The same measure, in the same setting: for TTTTATAGTAGTCGATGTGGTG the value was -0.492. In turn, TTGTGCACAGCCATCTGGCTGT showed a sensor-assay potency score (higher = more potent) with FGFR1 of -0.135.

The sequence TGTCTTTTTATAGTAGTCGATG gave a sensor-assay potency score (higher = more potent) with FGFR1 of -1.03. For the sequence TTCAGTGCCACATACCAACTGG, the sensor-assay potency score (higher = more potent) in the experiment with FGF2 was -0.475. As to TAGTTATTAGATTCCAATCGTT, the sensor-assay potency score (higher = more potent) with FGF2 was -0.676. On the same count and under the same terms, for TGGTGTATTTCCTTGACCGGTA the value was -0.344; for AAAAAAGAAACACTCATCCGTA, 0.00256. Turning to TTTTAATATATAGCAACTGATG, the sensor-assay potency score (higher = more potent) with FGFR1 is -1.31.

On to TTGATAGACACAACTCCTCTCT, for which the sensor-assay potency score (higher = more potent) in the experiment with FGF2 worked out at 0.382. In the experiment with FGF2, TCCATCTTCCTTCATAGCCAGG gave a sensor-assay potency score (higher = more potent) of -1.98. In turn, TTGAAGGTGGGTCTCTGTGAGG had a sensor-assay potency score (higher = more potent) with FGFR1 of -0.69. With TTCTAAAATATACTTCTTCTTT, the sensor-assay potency score (higher = more potent) with FGF2 was -0.418.

TATACTTCTTCTTTCATGTGAA: the sensor-assay potency score (higher = more potent) with FGF2 came to 0.715. Same read-out and setting: for TAACACATTTAGAAGCCAGTAA the value was -0.0447; for TAGCTTTCTGCCCAGGTCCTGT, -0.929. Sequence TAGAAGCCAGTAATCTTCCATC had a sensor-assay potency score (higher = more potent) with FGF2 of -0.587. On to TTGTCTTTTTATAGTAGTCGAT, for which the sensor-assay potency score (higher = more potent) with FGFR1 is -0.804.

For the sequence AACGGTTAGCACACACTCCTTT, in the experiment with FGF2, the sensor-assay potency score (higher = more potent) turned out to be 0.1. Still for that read-out and setting: for TAACGGTTAGCACACACTCCTT the value was -1.27. As for TTTGGATCCAAGTTTATACTGC, the sensor-assay potency score (higher = more potent) in the experiment with FGF2 was -0.268. Sequence TTCATCATCTCCATTTCTGAGA had a sensor-assay potency score (higher = more potent) in the experiment with FGFR1 of -0.548.

As for TCTCGCACTCGGAGCAGCCGAA, in the experiment with FIZ1, the sensor-assay potency score (higher = more potent) is -1.41.
